HEK293 tox = Cytotoxic Profiling in HEK 293 Cell Line of Diverse Libraries Using Quantitative High-Throughput Screening | HEK 293 viability, ATP luminescence (CellTiter-Glo), 48-72 h | 94,000 tested, 6.6% active | AID 1345083, 2018 | Potency, µM (highest dose often 115 µM), inactives show at the top dose activity change, negative = cytotoxicity, hits mostly inhibitors; note: nearly all actives have a fitted effect of over 60% in size
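CellTiter-Glo luminescence (cellular ATP) was read after 48 or 72 hr of compound exposure at 37 degree Celsius. Cells were HEK 293 plated at 250 cells/well.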
NPR1 antag = Natriuretic polypeptide receptor (hNpr1) antagonism - Primary qHTS | Atrial natriuretic peptide receptor 1 (Homo sapiens), P16066 | HEK293 hNpr1 GloSensor cGMP, ANP-stimulated luminescence | Potency, µM (series often up to 46.3 µM), inactives show at the top dose activity change, negative = inhibition, usual class: inhibitors | 76,000 tested, 1.6% active | AID 1347048, 2019; calls by dose curve; note: nearly all actives have a fitted effect of over 60% in size
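HEK293 cells stably expressing human Npr1 and cGMP GloSensor pGS-40F, loaded 2 h with 2% GloSensor reagent, given compound 30 min at room temperature. Luminescence read before and 20 min after 0.1 nM hNppA.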
Luciferase inh = Firefly luciferase inhibition profiling of diverse chemical library using quantitative high-throughput screening; Potency, µM (series often up to 115 µM), hits mostly inhibitors; Luciferin 4-monooxygenase (Photinus pyralis), P08659; AID 1347043, 2019; purified P. pyralis luciferase, luminescence, biochemical; 76,000 tested, 2.5% active; note: nearly all actives have a fitted effect of over 65% in size
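Luminescence read by CCD imaging after purified firefly luciferase (10nM final) was added to substrate buffer holding 10uM D-luciferin and 10uM ATP, pH 7.5, pre-dosed with compound.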
3T3 cytotox = Cytotoxic Profiling in NIH 3T3 Cell Line of Diverse Libraries Using Quantitative High-Throughput Screening | NIH 3T3 viability, CellTiter-Glo ATP luminescence, 48-72 h | Potency, µM (top dose mostly 96.7 µM), for the others: at the top dose activity change, negative = cytotoxicity, hits mostly inhibitors | AID 1345082, 2018 | 94,000 tested, 4.3% active; note: nearly all actives have a fitted effect of over 55% in size
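Cytotoxicity is measured as loss of cellular ATP: NIH 3T3 cells (400/well) are exposed to compound for 48 or 72 hr at 37 °C, then CellTiter-Glo luminescence is imaged after 10 min at room temperature.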
* = called active by the depositor; i = inactive; ? = inconclusive; nt = no result given; [ ] = remark or other dose. A selection: hits, their analogues and other compounds. The true share with any hit is near 11%. Unless noted, calls come from the whole dose curve; as a rule, active = well fitted curve in the direction sought with a large enough effect; inconclusive = small, poorly fitted or top-dose-only effect, or another doubt; inactive = no such curve, though single readings can be large; an effect the other way counts as inactive or inconclusive. % is set by controls: 0 for no effect and ±100 for the full control effect; potency is the fitted concentration of half-maximal effect.

SMILES	HEK293 tox	NPR1 antag	Luciferase inh	3T3 cytotox
O=C(NCCCc1ccccc1)C1CN(Cc2ccccc2)C(=O)N1 (centres undefined)	-21%[172 µM]	-6%[70.6 µM]	i	-23%[138 µM]
O=C(NCc1ccccc1)c1cnc2n1CCN(Cc1ccccc1F)CC2	28µM*	-8%[70.6 µM]	i	?
CN1CCN(c2ccc(-c3noc([C@@H]4CCCN4Cc4ccccc4)n3)cn2)CC1	71µM*	2%[70.6 µM]	i	100µM*
O=C(c1ccccn1)N1CCCC2(CNc3ccccc3[S+](=O)([O-])N2)C1 (centres undefined)	i	-3%	i	i
Cc1ccc(-c2noc([C@@H]3C[C@@H](O)CN3C3CCN(C)CC3)n2)cc1F	?	5%[70.6 µM]	i	?
COc1ccc(-n2nc(C3CCCN(Cc4cccc5ccccc45)C3)[nH]c2=O)cc1 (centres undefined)	?	0%	i	?
COc1ccc(Nc2ccnc(N3CCC(N[S+](=O)([O-])c4cccs4)CC3)n2)cc1	25µM*	nt	nt	35µM*
Cc1ccccc1CC1(CO)CCCN(c2ccc(-c3nccn3C)nn2)C1 (centres undefined)	32µM*	?	i	?
COc1ccc(-c2noc([C@@H]3CCCN3C(=O)c3ccc(Cl)cc3OC)n2)cc1OC	?	0%	i	-29%
COc1ccc(CC(=O)N2CCCC(c3ccc(C(=O)O)cc3)C2)c(OC)c1 (centres undefined)	0%	3%	i	?
COc1ccc(-c2[nH]nc3ncc(-c4ccc(C)cc4)nc23)cc1F	45µM*	-4%[70.6 µM]	i	40µM*
Cc1cc(C)cc(-c2ccc(CN3CCCC(N[S+](=O)([O-])c4cccc(C(F)(F)F)c4)C3)cc2)c1 (centres undefined)	?	nt	nt	32µM*
Cc1cccc(N2Cc3c(ncnc3N3CCC(N4CCCCC4)CC3)N(C)CC2=O)c1	-1%	nt	nt	-29%
O=C1NC2(CCCN(Cc3ccc(C(F)(F)F)cc3)C2)COc2ccccc21 (centres undefined)	?	0%	i	?
Cn1nccc1-c1nccc2c(=O)cc(N3CCOCC3)oc12	?	-6%[70.6 µM]	i	50µM*
O=C(NC1CCN(Cc2ccc(-c3ccsc3)cc2)C1)c1ccccc1 (centres undefined)	45µM*	nt	nt	?
CN(Cc1ccccc1)C(=O)[C@@H]1Cc2nc[nH]c2CN1C(=O)CCC(=O)O	1%[172 µM]	-2%[70.6 µM]	i	1%[138 µM]
N#Cc1ccc(C(=O)Nc2ccc([C@H]3OCC(=O)N(C4CCOCC4)[C@@H]3CO)cc2)cc1	-4%	0%	i	1%
O=C(CCC1CCN(S(=O)(=O)c2ccccc2)CC1)N1CCCC1	?	-3%	i	?
Cc1cc(C)cc(C(=O)N2CCC(Oc3ccc(C(=O)N(C)C)cn3)CC2)c1	-19%	-5%	i	-22%
CC1=C[C@@H](CN2CCC(C(N)=O)CC2)[C@H](C(C)C)C[C@H]1Cc1nnc(C(C)(C)C)o1	?	-4%[70.6 µM]	i	?
Cc1nc(N2CCC(C(=O)NCc3ccccc3Cl)CC2)cc(C(F)(F)F)n1	?	?	i	?
COc1ccc(NC(=O)N2Cc3[nH]cnc3C[C@H]2c2nc(-c3ccccc3)no2)cc1	?	-21%[70.6 µM]	40µM*	32µM*
CC(C)CNc1ccc2c(n1)C(C)(C(=O)NC(C)C)CN(Cc1ccccc1)C2 (centres undefined)	63µM*	?	i	35µM*
COc1ccccc1CCNC(=O)C1CC(c2ccccc2)CN(C(=O)C2CC2)C1 (centres undefined)	32µM*	-1%	i	?
CC1Oc2ccc(NC(=O)Nc3ccccc3)cc2CN(Cc2ccccc2)C1=O (centres undefined)	45µM*	?	?	35µM*
Cc1cnc(C(=O)N2CC(Oc3ccccc3-c3nc(C4CC4)no3)C2)cn1	?	6%	i	-23%
COc1ccc(C(=O)N2CCCC(c3nc(CCOCC4CCCC4)no3)C2)cc1F (centres undefined)	45µM*	?	i	?
CN(C)c1ccc2ncc(Nc3ccccc3)n2n1	112µM*	-19%[70.6 µM]	?	?
CCOc1ccc(NC(=O)c2ccc3c(c2)N(CC)C2CCCCN2C3=O)cc1 (centres undefined)	32µM*	-9%	i	22µM*
